Screens as filed in PubChem.
Most compounds without a hit are left out; they make up all but 2.4% or so of the library.
PfM18AAP inh = blocks P. falciparum M18 aspartyl aminopeptidase | 1.2% of 290,000 active | inhibition, % at 7.35 µM | AID 1822 | recombinant PfM18AAP, H-Glu-NHMec fluorogenic cleavage;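 active = inhibition above the campaign mean inhibition over all tested compounds plus 3 SD, cut at about 28% in these data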;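 also: 0% = plate median of test compound wells and 100% = 2 mM ZnCl2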
CR mimetic SO = yeast age-related superoxide inhibition as caloric restriction mimetic. AID 2690. 0.18% of 330,000 active. S. cerevisiae aged cells, superoxide DHE fluorescence; hits give low values. superoxide response (% of plate mean), % at 10 µM;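 active = superoxide response under a set limit, about three screen SD below normal, cut at about 65% in these data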;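 also: yeast aged for seven days with compound at 30 °C before DHE staining; 100% = average MFI of all compound-treated wells on the plate with controls excluded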
A3A deaminase = blocks human APOBEC3A ssDNA deamination. P31941. recombinant A3A, FAM/TAMRA ssDNA deamination fluorescence. inhibition, % at 20 µM. 0.41% of 330,000 active. AID 493011;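 active = at least 40% inhibition at 20 µM here, with at most 30% in a related deaminase screen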;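 also: plate controls were A3A with DMSO for no effect and wells lacking A3A enzyme for full effect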
Target sequence (P31941 whole entry, looked up): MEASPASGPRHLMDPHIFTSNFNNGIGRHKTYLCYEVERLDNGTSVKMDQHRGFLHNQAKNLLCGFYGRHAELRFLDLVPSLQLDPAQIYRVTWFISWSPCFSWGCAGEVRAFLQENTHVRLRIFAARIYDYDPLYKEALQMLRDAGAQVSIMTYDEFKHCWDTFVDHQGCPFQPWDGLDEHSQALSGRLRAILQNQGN
APOBEC3G inh = inhibitors of human APOBEC3G DNA deaminase; 0.28% of 330,000 active; recombinant A3G, ssDNA deamination FAM/TAMRA fluorescence; Q9HC16; inhibition, % at 20 µM; AID 493012;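 active = inhibition of at least 40% at 20 µM, with no more than 30% in the related APOBEC3A deaminase screen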;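 also: plate controls were DMSO wells with A3G for no effect and wells lacking A3G enzyme for full effect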
Target sequence (Q9HC16 whole entry, looked up): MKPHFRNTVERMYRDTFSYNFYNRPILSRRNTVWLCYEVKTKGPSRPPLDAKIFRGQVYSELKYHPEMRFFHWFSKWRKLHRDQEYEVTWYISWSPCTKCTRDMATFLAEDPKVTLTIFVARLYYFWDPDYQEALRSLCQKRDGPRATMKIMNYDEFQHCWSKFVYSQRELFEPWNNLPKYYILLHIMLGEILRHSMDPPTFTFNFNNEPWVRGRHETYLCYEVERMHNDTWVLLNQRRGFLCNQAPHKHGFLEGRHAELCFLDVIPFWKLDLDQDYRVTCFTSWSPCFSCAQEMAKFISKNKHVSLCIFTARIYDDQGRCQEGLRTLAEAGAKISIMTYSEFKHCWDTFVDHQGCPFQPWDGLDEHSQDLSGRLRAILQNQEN
PfG6PD inh = PfG6PD (Plasmodium falciparum) enzyme inhibition | PfGluPho enzyme, NADPH resazurin-diaphorase fluorescence | 0.78% of 350,000 active | inhibition, % at 20 µM;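 active = inhibition reaching at least a set limit at 20 µM in the primary screen, cut at about 59% in these data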;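 also: 0% = DMSO wells with substrate and 100% = DMSO wells lacking glucose-6-phosphate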
A3A conf = confirmation of human APOBEC3A DNA deaminase inhibitors | shares compounds with A3A deaminase | recombinant A3A, ssDNA deaminase UDG fluorescence assay | inhibition, % at 20 µM | 63% of 1,400 active | AID 493151;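 active = inhibition reaching a set limit, 80% of the first screen's cutoff, at 20 µM in any replicate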;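 also: plate controls were DMSO wells with A3A for no effect and wells lacking A3A enzyme for full effect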
UDG ctr A3A = inhibits UDG, flagging false APOBEC3A inhibitors; inhibition, % at 20 µM; 1,000 tested, under 10 active; UDG counterscreen, FAM/TAMRA uracil oligo fluorescence; shares compounds with A3A deaminase; call rule not given here
An asterisk follows results filed as active; / = no result shown.

SMILES | PfM18AAP inh | CR mimetic SO | A3A deaminase | APOBEC3G inh | PfG6PD inh | A3A conf | UDG ctr A3A
COc1cc2cc3c(N)c(C(=O)NCc4ccco4)sc3nc2cc1OC | 22.7 | 94.2 | -0.6 | 4.4 | 37.2 | / | /
CC(=O)c1ccc2c3c(cccc13)C(=O)N(c1c(C)nn(C)c1C)C2=O | 3.2 | 104.7 | 48.4* | 28.4 | 1.3 | 4.0 | /
CCCN(C1CCS(=O)(=O)C1)S(=O)(=O)c1ccc(F)cc1 (stereo unspecified) | / | 101.7 | -0.1 | -6.5 | 10.4 | / | /
COC(=O)CCCCCCCCC(O)C[N+]1(C)CCOCC1 (stereo unspecified) | 3.5 | 101.6 | 53.2* | 23.1 | -1.2 | 77.6* | -2.8
COc1ccc(NC(=O)C2CCCN2S(=O)(=O)c2ccc(Cl)cc2)cc1 (stereo unspecified) | -1.2 | 100.7 | 1.5 | -3.6 | -8.1 | / | /
CO[C@@]1(NC(=O)C2SC(=C(C(N)=O)C(=O)O)S2)C(=O)N2C(C(=O)O)=C(CSc3nnnn3C)CS[C@@H]21 (stereo partly specified) | / | 101.0 | 49.5* | 2.6 | 4.2 | 43.1* | -0.3
O=C(CCN1C(=O)C2C3CCC(C3)C2C1=O)Nc1ccc(F)cc1 (stereo unspecified) | 11.8 | / | -1.2 | -4.4 | -7.9 | / | /
CCOc1ccc(Br)cc1S(=O)(=O)Nc1ncn[nH]1 | 1.1 | 91.0 | 3.1 | -5.1 | -5.7 | / | /
COC/C=C/C1=CC2=CC(=O)C(C)(OC(=O)c3cnc4ccccc4n3)C(=O)C2=CO1 (stereo unspecified) | / | 91.2 | 44.2* | 22.9 | / | 39.1* | /
N#C/C(=C\c1ccc(-c2ccc([N+](=O)[O-])cc2Br)o1)C(=O)N1CCN(c2ccccc2)CC1 | 1.4 | 96.3 | 47.8* | 2.1 | 0.7 | 11.4 | /
Cc1ccc2c(c1)C1CN(C)CCC1N2CC(=O)N(C)c1ccccc1 (stereo unspecified) | -3.0 | 110.7 | 51.5* | 18.8 | 8.3 | 49.7* | -2.2
CSC1=NCCN1CCOc1ccccc1 | 0.1 | 88.1 | 64.9* | 15.8 | 18.6 | 55.2* | -2.4
Cc1ccc(-n2c(Cn3ncc4ccccc4c3=O)n[nH]c2=S)cc1 | 22.5 | 96.6 | -4.0 | 30.1 | 33.5 | / | /
CCCCC[n+]1cccc2c3ccccc3ccc21 | -14.4 | 104.1 | 54.8* | 22.9 | 10.3 | 72.5* | -2.1
COn1cnnc1-c1ccccc1 | 3.4 | 109.6 | 47.1* | 17.5 | -2.9 | 6.4 | /
CCC(C)c1ccc(S(=O)(=O)N2CCN(CC(O)COCC3CCCO3)CC2)cc1 (stereo unspecified) | / | / | 54.8* | -9.1 | -11.1 | -11.2 | 1.0
CCN1C(=NCCc2ccccn2)N[C@@H](c2cccc(F)c2)C(C(=O)OC)=C1C | 1.8 | 97.1 | 47.6* | 5.4 | 1.5 | 63.3* | -1.5
COc1ccc(NC(C)=O)cc1CNC(=O)CN1CCOCC1 | -0.2 | 110.1 | 1.4 | 1.3 | -6.3 | / | /
Cc1ccccc1CSc1nnnn1-c1ccc(C(N)=O)cc1 | 2.7 | 98.5 | -2.3 | -10.3 | -8.2 | / | /
O=C1OC(c2ccc(Cl)cc2)=C/C1=C/c1cccnc1 | 1.1 | 92.7 | 61.6* | 13.2 | 4.0 | 37.3* | 4.3
Cc1cc(=O)[nH]c(SCC(=O)NCc2ccco2)n1 | 8.7 | 83.0 | 65.2* | 18.1 | 3.8 | 55.0* | 0.9
O=C(/C=C/c1ccccc1)OCCCCN=C1NS(=O)(=O)c2ccccc21 | -9.1 | 118.3 | 83.1* | 2.1 | 4.0 | 2.7 | /
CCOC(=O)N1CCN(S(=O)(=O)N2CCCC(C(=O)NCc3cc(OC)ccc3OC)C2)CC1 (stereo unspecified) | / | / | / | / | -0.1 | / | /
C=C1C(=O)OCC2C(C(=O)O)=CC3C(C)C(C)=CC123 (stereo unspecified) | / | / | / | / | 13.3 | / | /
CCn1c(SC)nnc1-c1nn(-c2ccccc2)ccc1=O | 3.3 | 105.2 | 57.9* | 15.5 | -11.7 | 66.3* | -3.5
SMILES | PfM18AAP inh | CR mimetic SO | A3A deaminase | APOBEC3G inh | PfG6PD inh | A3A conf | UDG ctr A3A
CN(C)CCNCCCNc1c2ccccc2nc2cccc([N+](=O)[O-])c12 | / | / | / | / | 0.1 | / | /
O=[N+]([O-])c1ccccc1/C=C/C=N/Nc1nc(N2CCCCC2)nc(N2CCCCC2)n1 | -8.1 | 86.3 | 78.2* | 15.8 | -5.4 | 80.7* | -1.8
COC(=O)C1=C(C)N(Cc2ccccc2)C(=NCCc2ccccn2)N[C@H]1c1cccc(F)c1 | -0.8 | 94.9 | 47.7* | 15.1 | 7.7 | 63.0* | -3.7
COC(=O)CCCCCCCCCC[N+]1(C)CCCCC1 | -9.6 | 105.0 | 43.6* | 22.3 | -6.7 | 85.4* | 1.6
O=C(/C=C/c1ccco1)N1CCN(S(=O)(=O)c2cccc([N+](=O)[O-])c2)CC1 | / | 124.3 | 65.0* | 23.3 | 7.0 | 61.9* | 4.0
COC(C(=O)Nc1ccc(Cl)cc1C)c1ccccc1 (stereo unspecified) | -8.9 | 92.8 | 52.5* | 12.0 | 1.7 | 11.6 | /
CC(C)(O)C#Cc1ccc(C(=O)NCc2ccccc2F)cc1 | -0.4 | 104.4 | 0.4 | 2.1 | 11.0 | / | /
Cc1ccc(OCCC(=O)OCC(=O)NC2CCS(=O)(=O)C2)cc1 (stereo unspecified) | / | 95.5 | -0.2 | -7.5 | 5.7 | / | /
CN(CC(=O)Nc1ccccc1C(F)(F)F)Cc1c(O)ccc2ccccc12 | 6.1 | 125.6 | -2.7 | -2.0 | 33.5 | / | /
CCN1CCN(c2ccc(S(=O)(=O)N3CCCCC3)cc2NC(=O)c2ccc(OC(F)F)cc2)CC1 | / | 97.5 | 47.5* | 4.8 | 4.7 | 53.8* | 2.3
COc1ccc(CN2C(=O)c3cccnc3C2=O)cc1S(=O)(=O)NC(C)C | -1.3 | 104.4 | -3.2 | -9.4 | -4.8 | / | /
CC(=O)Nc1nc(CC(C)C)cc(-c2ccco2)c1C#N | -0.6 | 94.0 | 40.3* | 15.6 | -5.3 | 51.0* | -2.8
O=C(NCc1ccc2c(c1)OCO2)C1CCCN1S(=O)(=O)c1ccc(F)cc1 (stereo unspecified) | -4.2 | 100.7 | 55.1* | -7.3 | 3.9 | -4.3 | 2.5
N#C/C(=C\c1c[nH]c2ccccc12)C(=O)NCC1CCCO1 (stereo unspecified) | 4.3 | 116.0 | 63.2* | 21.9 | 1.0 | 63.7* | 1.8
CC(C)c1csc(CN2CCC(C(=O)Nc3cccc(-c4ccco4)c3)CC2)n1 | / | / | / | / | 24.2 | / | /
O=C(COC(=O)C1CCN(S(=O)(=O)c2cc([N+](=O)[O-])ccc2Cl)CC1)Nc1ncc(Cl)cc1Cl | 5.1 | 102.9 | 50.9* | 21.1 | 15.3 | 50.2* | -3.0
Cc1cccc(CSc2ncnc3nc[nH]c23)c1 | 3.5 | 95.1 | 0.8 | -0.3 | 4.0 | / | /
Cc1ccccc1S(=O)(=O)Oc1cccc2c(O)cccc12 | 4.8 | 109.6 | -6.1 | 1.5 | 40.8 | / | /
O=C(c1csc2c1CCCC2)N1CCN(c2ncccn2)CC1 | -5.4 | 85.2 | 0.1 | -2.6 | -8.1 | / | /
COc1ccccc1-c1cccc([C@@H]2C[C@H]3[C@@H](CN2)CON3C)c1 | / | / | / | / | 10.4 | / | /
Cc1nn(CC(=O)NC2C(=O)N3C(C(=O)O)=C(CSc4nnnn4C)CSC23)cc1Br (stereo unspecified) | 20.2 | 112.8 | 16.3 | -2.4 | 3.0 | / | /
Cc1cc(O)c(C(C)C)cc1NC(=O)Nc1ccc([N+](=O)[O-])cc1 | / | / | / | / | 23.4 | / | /
O=C(O)c1ccc(-c2nc(-c3ccc(Cl)cc3Cl)cs2)cc1 | -0.6 | 101.3 | -6.6 | -3.7 | -23.4 | / | /
CC1(C)Oc2ccc3ccc(=O)oc3c2-c2cn[nH]c21 | -1.5 | 105.2 | 59.2* | 24.0 | 14.6 | 65.3* | 5.0
